# Reference: PubChem BioAssay (EPA / NIEHS)
# Inconclusive results are not listed. Calls of active or inactive are those of the source. Rule for the calls: active = hit-call score of the fitted dose curve at least 0.9, where 1 is the maximum; inconclusive = response in the unintended direction; inactive = score below 0.9.
# Biological target: Retinoic acid receptor RXR-alpha (Homo sapiens) (UniProt P19793)
# Experiment: ATG_RXRa_TRANS: Attagene TRANS-FACTORIAL HepG2 Assay for human Retinoid X Receptor alpha (RXRa) (AID 2283012)
# Procedure: ATG_TRANS is a cell-based, multiplexed-readout assay that uses HepG2, a human liver cell line, with measurements taken at 24 hours after chemical dosing in a 24-well plate.ATG_RXRa_TRANS is one of 30 assay component(s) measured or calculated from the ATG_TRANS assay. It is designed to make measurements of mRNA induction, a form of inducible reporter, as detected with fluorescence intensity signals by Reverse transcription polymerase chain reaction (RT-PCR) and Capillary electrophoresis technology.Data from the assay component ATG_RXRa_TRANS was analyzed into 1 assay endpoint. This assay endpoint, ATG_RXRa_TRANS, was analyzed in the positive analysis fitting direction relative to DMSO as the negative control and baseline of activity. Using a type of inducible reporter, measures of mRNA for gain-of-signal activity can be used to understand the reporter gene at the transcription factor-level as they relate to the gene RXRA. Furthermore, this assay endpoint can be referred to as a primary readout, because this assay has produced multiple assay endpoints where this one serves a reporter gene function. To generalize the intended target to other relatable targets, this assay endpoint is annotated to the nuclear receptor intended target family, where the subfamily is non-steroidal.
# Human liver HepG2 cells are transiently transfected with multiple reporter transcription units (MRTUs) in 6-well plates using FuGene 6 reagent (Roche; 3 ml FuGene/1 mg DNA). The MRTU constructs are regulated by a cis-regulating element (promoter). […] A major difference between the CIS and TRANS system is that in CIS activities of endogenous TFs are measured, whereas the TRANS assay evaluates changes in activities of exogenous, chimeric NR-Gal4 proteins. […] At the end of 24 hour incubation, total RNA was isolated using TriZol reagent (Invitrogen). The isolated RNA is then reverse-transcribed using oligo(dT) primer and Mo-MLV reverse transcriptase (Invitrogen) with DNAse I (Ambion) treatment for 30 min. The one-tenth of the produced cDNA was amplified by PCR using Taq DNA polymerase (Invitrogen) and two reporter sequence-specific primers. The PCR products were fluorescently labeled by primer extension with 6-arboxyfluorescein (6-FAM) 5'-labeled reporter sequence-specific primer (2 min at 95 C, 20 s at 68 C and 10 min at 72 C) and these products were digested with 5U of HpaI (New England Biolabs) for 2h at 37 C. The fragments were purified using Qiaquick PCR columns (Qiagen), analyzed on an ABI 3130xL genetic analyzer (Applied Biosystems) with peak positions identified by using a set of X-rhodamine (ROX)-labeled MapMarker1000 molecular weight standards (BioVentures). The raw capillary electrophoresis data was processed using Attagraph software (Attagene).
# Retinoic acid receptor RXR-alpha (Homo sapiens), sequence (P19793 whole entry, looked up): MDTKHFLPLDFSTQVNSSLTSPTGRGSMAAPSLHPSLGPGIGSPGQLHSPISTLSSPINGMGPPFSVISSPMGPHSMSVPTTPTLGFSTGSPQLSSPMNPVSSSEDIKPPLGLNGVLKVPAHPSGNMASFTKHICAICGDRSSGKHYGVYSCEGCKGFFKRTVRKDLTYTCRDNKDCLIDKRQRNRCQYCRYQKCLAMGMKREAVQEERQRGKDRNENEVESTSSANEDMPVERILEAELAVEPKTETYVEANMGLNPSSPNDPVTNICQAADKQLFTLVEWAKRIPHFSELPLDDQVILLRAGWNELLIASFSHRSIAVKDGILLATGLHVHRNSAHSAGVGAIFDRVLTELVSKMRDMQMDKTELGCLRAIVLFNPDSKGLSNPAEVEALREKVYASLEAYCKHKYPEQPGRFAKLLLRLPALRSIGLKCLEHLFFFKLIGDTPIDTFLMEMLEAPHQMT
Compound,outcome,AC50
Clc1ccc2c(c1)C(N1CCNCC1)=Nc1ccccc1O2,inactive,–
O=C1CCc2ccccc2O1,inactive,–
CCN(CC)c1ccc(C(=C2C=CC(=[N+](CC)CC)C=C2)c2ccc(S(=O)(=O)O)cc2S(=O)(=O)[O-])cc1,inactive,–
Nc1cc([N+](=O)[O-])ccc1Cl,inactive,–
CCCC(=O)OCCC(C)CCC=C(C)C (stereo not given),inactive,–
O=C(O)c1cn(C2CC2)c2cc(N3CCNCC3)c(F)cc2c1=O,inactive,–
CC(=O)OCCOC(C)=O,inactive,–
NCCOCCO,inactive,–
CC(CC(C)(C)C)CC(C)(C)CC(C)(C)C (stereo not given),inactive,–
Fc1c(F)c(F)c(Br)c(F)c1F,inactive,–
Cc1cccc(C)c1C,inactive,–
CCCCCCCCCCN,inactive,–
CSc1nnc(C(C)(C)C)c(=O)[nH]1,inactive,–
OCC(CO)(CO)COCC(CO)(CO)CO,inactive,–
CCc1ccc(C=O)cc1,inactive,–
CCCCCCOC(=O)CCCCC,inactive,–
COc1c(Cl)c(Cl)c(Cl)c(Cl)c1Cl,–,29.1 µM (active)
Cc1cccc(Nc2ccccc2C(=O)O)c1C,inactive,–
C=C(C)C(=O)Nc1ccc(Cl)c(Cl)c1,inactive,–
O=C1CCCCCCCCCCCCCCO1,inactive,–

Compound,outcome,AC50
O=C(Oc1ccccc1)c1ccc(O)cc1,inactive,–
Cc1ccc(Nc2ccc(O)c3c2C(=O)c2ccccc2C3=O)cc1,inactive,–
CCCCCOC(=O)CCC,inactive,–
NNc1nc(-c2ccc(N)cc2)cs1,inactive,–
C=CC(C)(C)O,inactive,–
N#Cc1nc(Cl)c(Cl)c(Cl)c1Cl,inactive,–
Cc1ccccc1C=O,inactive,–
CCCCCCCCCC=O,inactive,–
CC(CN1c2ccccc2Sc2ccccc21)N(C)C (stereo not given),inactive,–
Cc1ccc(C=O)s1,inactive,–
CCCCCCOC(=O)CC,inactive,–
CC1=CCC2C(C1)C2(C)C (stereo not given),inactive,–
O=C(O)C[C@H](O)C[C@H](O)/C=C/c1c(C2CC2)nc2ccccc2c1-c1ccc(F)cc1,inactive,–
COc1cc(C=O)ccc1OC(=O)C(C)C,inactive,–
COC(=O)C1=C(C)NC(C)=C(C(=O)OCCN(C)Cc2ccccc2)C1c1cccc([N+](=O)[O-])c1 (stereo not given),inactive,–
COCCCOc1ccnc(CS(=O)c2nc3ccccc3[nH]2)c1C (stereo not given),inactive,–
NC(N)=NC(=O)c1nc(Cl)c(N)nc1N,inactive,–
C=CCOC(=O)CCC1CCCCC1,inactive,–
CC(=O)O[C@]1(C(C)=O)CC[C@H]2[C@@H]3C[C@H](C)C4=CC(=O)CC[C@]4(C)[C@H]3CC[C@@]21C,–,2.91 µM (active)
O=Nc1ccc(Nc2ccccc2)cc1,inactive,–
